Several values for one entry are separate records, joined by “and”; a condition that tells them apart may be missing. Equal values may be shown once. Activity calls are given as the source filed them.

Test [1] deals with Plasmodium falciparum Sir2 (PF13_0152, Sir2A). The experiment in a line: Plasmodium falciparum Sir2A binding compounds – biochemical, small-molecule microarray, 635 nm fluorescence, primary screen (AID 1098).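 Also: score merges spot fluorescence intensity with its signal-to-noise ratio.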 The following applies: fluorescence 635 nm, higher = more signal.
Test [2] in a line: probe aDKK1 binding to arrayed compounds – biochemical, biotinylated probe, 635/667 nm fluorescence, primary screen (AID 1099).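 Also: score merges 667nm spot fluorescence with signal to noise across triplicate slides.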 The conditions noted are these: small-molecule microarray, higher = more signal.
Test [3] is described as follows: probe aCHRDL2 binding to arrayed compounds – biochemical, biotinylated probe, 635/667 nm fluorescence, primary screen (AID 1100). The following applies: small-molecule microarray, higher = more signal.
The nature of test [4]: change in splice reporter luminescence, either direction, cell-based, HEK293, spliceosome inhibition project, primary screen (AID 1101).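 Also: HEK293 cells carrying a splicing-competent luciferase reporter gene; test concentration not given here.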 The following applies: HEK293 splicing luciferase reporter, 24 h, higher = more signal, called active from +8 up or from −8 down.
Test [5] deals with Fibroblast growth factor 10 (Homo sapiens) (UniProt O15520). The experiment in a line: compounds binding fibroblast growth factor 10 – biochemical, small-molecule microarray, 635 nm fluorescence, primary screen (AID 1102). The conditions noted are these: FGF10 binding, fluorescence 635 nm, higher = more signal.
Chain of Fibroblast growth factor 10 (Homo sapiens) (O15520 whole entry, looked up): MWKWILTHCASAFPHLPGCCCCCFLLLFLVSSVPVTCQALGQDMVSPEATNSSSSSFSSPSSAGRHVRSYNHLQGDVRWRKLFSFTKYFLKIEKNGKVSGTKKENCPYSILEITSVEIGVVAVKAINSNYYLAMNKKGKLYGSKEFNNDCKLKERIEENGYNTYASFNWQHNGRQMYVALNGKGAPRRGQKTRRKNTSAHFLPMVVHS
For test [6], the system named is glycogen synthase kinase-3 (GSK3A per assay name; protocol says GSK3B). The experiment in a line: compounds binding glycogen synthase kinase-3 – biochemical, small-molecule microarray, 635 nm fluorescence, GSK3A, primary screen (AID 1103). Also: the record names both GSK3A and GSK3B. The conditions noted are these: fluorescence 635 nm, higher = more signal.
Test [7] concerns the target Epidermal growth factor receptor (Homo sapiens) (UniProt P00533). The experiment in a line: compounds binding epidermal growth factor receptor – biochemical, small-molecule microarray, 635 nm fluorescence, primary screen (AID 1104).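 Also: score merges 667 nm emission intensity with spot signal to noise over triplicate slides.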 The following applies: EGFR binding, higher = more signal.
Test [8] addresses Follistatin-related protein 3 (Homo sapiens) (UniProt O95633). The experiment in a line: compounds binding follistatin-related protein 3 – biochemical, small-molecule microarray, 635 nm fluorescence, primary screen (AID 1105).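 Also: score merges emission near 667 nm and signal to noise per printed spot across three slides.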 The conditions noted are these: FSTL3 binding, higher = more signal.
For test [9], the target named is Dickkopf-related protein 1 (Homo sapiens) (UniProt O94907). The experiment in a line: small molecules binding DKK1 protein – biochemical, small-molecule microarray, 635 nm fluorescence scan, primary screen (AID 1106).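 Also: score merges emission near 667 nm with signal to noise over three replicate slides.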 The following applies: higher = more signal.
Chain of Dickkopf-related protein 1 (Homo sapiens) (O94907 whole entry, looked up): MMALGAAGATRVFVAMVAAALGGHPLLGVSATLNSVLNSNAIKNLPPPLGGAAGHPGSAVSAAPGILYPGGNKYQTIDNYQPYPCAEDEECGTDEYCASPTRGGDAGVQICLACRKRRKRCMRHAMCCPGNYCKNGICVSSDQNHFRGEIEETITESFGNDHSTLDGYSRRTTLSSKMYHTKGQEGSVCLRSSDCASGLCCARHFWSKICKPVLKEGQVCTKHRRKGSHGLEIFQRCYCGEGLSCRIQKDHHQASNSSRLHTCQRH
For test [10], the system named is Inhibin beta A chain (activin A). The experiment in a line: small molecules binding activin A – biochemical, small-molecule microarray, 635 nm fluorescence scan, primary screen (AID 1107).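 Also: mouse activin A protein probed at 4.33 µg/mL on printed slides; score merges bound-protein fluorescence near 667 nm with spot signal-to-noise.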 The conditions noted are these: INHBA, higher = more signal.
For test [11], the system named is Human papillomavirus type 1a protein E7 (residues 44-93). The experiment in a line: small molecules binding HPV E7 44-93 – biochemical, small-molecule microarray, residues 44-93, 635 nm fluorescence, primary screen (AID 1108).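 Also: E7 fragment applied at 1 µg/mL in TBST for 1 h at 4 C; score combines spot fluorescence with its signal to noise ratio.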 The following applies: fluorescence 635 nm, higher = more signal.
The nature of test [12]: hepatitis C replication reporter changes, two-sided – Huh7 cells, luciferase reporter, HCV replication inhibitor project, primary screen (AID 1109).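 Also: huh7 hepatoma cells harbouring a luciferase neomycin HCV replicon reporter; luciferase luminescence as measure of HCV replicon replication; test concentration not given here.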 The following applies: Huh7 HCV replicon luciferase reporter, 48 h; higher = more signal. A general note: A reporter such as luciferase makes a cellular process visible.
The target of test [13] is Left-right determination factor 2 (Homo sapiens) (UniProt O00292). The experiment in a line: small molecules binding LEFTY2 protein – biochemical, small-molecule microarray, 635 nm fluorescence scan, primary screen (AID 1110). The following applies: higher = more signal.
Chain of Left-right determination factor 2 (Homo sapiens) (O00292 whole entry, looked up): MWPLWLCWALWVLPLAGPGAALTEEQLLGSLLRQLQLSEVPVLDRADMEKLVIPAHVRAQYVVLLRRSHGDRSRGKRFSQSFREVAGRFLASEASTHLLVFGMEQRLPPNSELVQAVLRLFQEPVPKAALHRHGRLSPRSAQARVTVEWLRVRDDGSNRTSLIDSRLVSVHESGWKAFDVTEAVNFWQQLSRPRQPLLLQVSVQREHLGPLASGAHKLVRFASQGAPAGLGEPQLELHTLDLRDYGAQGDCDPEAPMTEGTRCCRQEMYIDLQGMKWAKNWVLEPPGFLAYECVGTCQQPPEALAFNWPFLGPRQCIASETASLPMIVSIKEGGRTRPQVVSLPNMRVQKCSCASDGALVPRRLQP
For test [14], the target named is Calmodulin-1 (Homo sapiens) (UniProt P0DP23). The experiment in a line: small molecules binding calmodulin-1 with EGTA – biochemical, small-molecule microarray, Cy5-labelled CALM1, profiling panel (AID 1111).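 Also: labelled calmodulin applied in Tris saline Tween buffer holding calcium plus EGTA and DTT.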 The following applies: Cy5-CALM1 binding fluorescence, higher = more signal.
For test [15] the target is unchanged. The experiment in a line: small molecules binding Ca-loaded calmodulin-1 – biochemical, small-molecule microarray, Cy5-labelled CALM1, plus calcium, artefact control for SMM control-protein annotation, profiling panel (AID 1112).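 Also: score merges spot fluorescence with signal to noise from triplicate slides.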 The conditions noted are these: Cy5-CALM1 binding fluorescence, higher = more signal.
Test [16] is described as follows: probe aWnt5a binding to arrayed compounds – biochemical, biotinylated probe, 635/667 nm fluorescence, primary screen (AID 1113).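 Also: score merges 667 nm fluorescence intensity with signal-to-noise per printed feature.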 The conditions noted are these: small-molecule microarray, higher = more signal.
Test [17] is described as follows: probe aShh binding to arrayed compounds – biochemical, biotinylated probe, 635/667 nm fluorescence, primary screen (AID 1114).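 Also: probe is biotin-labelled aShh protein from a stem cell growth factor screen; measures binding of labelled protein to compounds printed on the slide; score merges feature fluorescence at 667 nm with signal-to-noise.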 The conditions noted are these: small-molecule microarray, higher = more signal.
A short description of test [18]: probe aNog binding to arrayed compounds – biochemical, biotinylated probe, 635/667 nm fluorescence, primary screen (AID 1115).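 Also: probe is biotinylated aNog protein used at 0.15 µg/mL for 1 h at 4 C; z-score combines 667 nm fluorescence of each spot with its signal to noise.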 The following applies: small-molecule microarray, higher = more signal.
Test [19] addresses Torsin-1A-interacting protein 1 (Homo sapiens) (UniProt Q5JTV8). The experiment in a line: compound microarray binding of lysate hLAP1 – cell lysate, small-molecule microarray, COS7 lysate, 635/667 nm fluorescence, primary screen (AID 1116). The conditions noted are these: 635 nm fluorescence, higher = more signal.
Test [20] addresses Alpha-bungarotoxin (Bungarus multicinctus) (UniProt P60615). The experiment in a line: compounds binding labelled alpha-BTX control protein – biochemical, small-molecule microarray, Alexa647 label, 635/667 nm fluorescence, artefact control for SMM control protein annotation, profiling panel (AID 1117). The following applies: alpha-BTX-A647 binding fluorescence, higher = more signal.

Chain of Epidermal growth factor receptor (Homo sapiens) (P00533 whole entry, looked up): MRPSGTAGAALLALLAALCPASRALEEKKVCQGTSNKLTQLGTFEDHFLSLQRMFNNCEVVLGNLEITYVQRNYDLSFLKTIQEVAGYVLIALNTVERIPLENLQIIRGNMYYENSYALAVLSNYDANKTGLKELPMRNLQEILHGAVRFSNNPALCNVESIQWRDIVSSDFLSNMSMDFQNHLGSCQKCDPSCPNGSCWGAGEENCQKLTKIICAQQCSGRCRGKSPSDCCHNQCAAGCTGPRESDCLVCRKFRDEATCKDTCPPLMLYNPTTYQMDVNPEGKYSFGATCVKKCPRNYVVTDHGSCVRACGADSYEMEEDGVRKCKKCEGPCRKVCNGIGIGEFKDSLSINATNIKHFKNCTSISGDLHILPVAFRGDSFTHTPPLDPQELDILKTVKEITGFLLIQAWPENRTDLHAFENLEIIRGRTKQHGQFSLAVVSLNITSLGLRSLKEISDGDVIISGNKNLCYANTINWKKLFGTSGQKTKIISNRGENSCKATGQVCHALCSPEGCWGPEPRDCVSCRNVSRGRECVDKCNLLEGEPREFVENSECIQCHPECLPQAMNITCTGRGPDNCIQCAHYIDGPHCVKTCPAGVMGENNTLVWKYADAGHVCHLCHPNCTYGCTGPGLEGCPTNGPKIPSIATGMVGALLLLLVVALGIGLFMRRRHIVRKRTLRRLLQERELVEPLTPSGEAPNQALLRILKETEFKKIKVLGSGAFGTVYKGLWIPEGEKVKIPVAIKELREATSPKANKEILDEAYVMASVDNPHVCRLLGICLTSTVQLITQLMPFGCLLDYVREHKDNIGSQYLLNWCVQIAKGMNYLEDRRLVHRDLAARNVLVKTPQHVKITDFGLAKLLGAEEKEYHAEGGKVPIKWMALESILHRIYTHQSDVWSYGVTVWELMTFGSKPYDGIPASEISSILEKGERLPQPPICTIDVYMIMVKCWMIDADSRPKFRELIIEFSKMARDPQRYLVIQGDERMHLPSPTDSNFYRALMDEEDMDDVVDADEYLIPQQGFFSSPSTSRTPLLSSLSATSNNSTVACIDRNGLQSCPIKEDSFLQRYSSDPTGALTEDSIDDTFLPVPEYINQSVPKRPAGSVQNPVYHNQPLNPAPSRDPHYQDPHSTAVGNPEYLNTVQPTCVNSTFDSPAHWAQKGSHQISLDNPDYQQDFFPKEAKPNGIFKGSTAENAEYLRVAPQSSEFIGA
Chain of Torsin-1A-interacting protein 1 (Homo sapiens) (Q5JTV8 whole entry, looked up): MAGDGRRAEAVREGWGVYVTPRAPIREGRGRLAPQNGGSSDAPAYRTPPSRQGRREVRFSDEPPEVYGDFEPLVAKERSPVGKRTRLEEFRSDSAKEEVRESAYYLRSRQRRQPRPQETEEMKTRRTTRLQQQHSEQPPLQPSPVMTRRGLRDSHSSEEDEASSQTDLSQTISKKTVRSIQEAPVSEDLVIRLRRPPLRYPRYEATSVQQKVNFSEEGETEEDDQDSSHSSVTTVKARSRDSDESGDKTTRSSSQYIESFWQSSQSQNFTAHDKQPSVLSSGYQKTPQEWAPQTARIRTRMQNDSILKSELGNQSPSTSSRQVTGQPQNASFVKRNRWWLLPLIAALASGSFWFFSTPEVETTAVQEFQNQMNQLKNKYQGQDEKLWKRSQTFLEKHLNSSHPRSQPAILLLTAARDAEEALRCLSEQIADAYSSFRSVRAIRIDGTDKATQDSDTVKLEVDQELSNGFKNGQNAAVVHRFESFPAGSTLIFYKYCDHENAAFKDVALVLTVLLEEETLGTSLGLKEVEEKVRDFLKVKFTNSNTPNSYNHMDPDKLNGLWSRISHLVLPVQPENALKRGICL
Chain of Alpha-bungarotoxin (Bungarus multicinctus) (P60615 whole entry, looked up): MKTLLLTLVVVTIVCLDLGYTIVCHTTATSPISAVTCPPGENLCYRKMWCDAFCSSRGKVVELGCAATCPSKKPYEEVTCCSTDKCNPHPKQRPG
Chain of Follistatin-related protein 3 (Homo sapiens) (O95633 whole entry, looked up): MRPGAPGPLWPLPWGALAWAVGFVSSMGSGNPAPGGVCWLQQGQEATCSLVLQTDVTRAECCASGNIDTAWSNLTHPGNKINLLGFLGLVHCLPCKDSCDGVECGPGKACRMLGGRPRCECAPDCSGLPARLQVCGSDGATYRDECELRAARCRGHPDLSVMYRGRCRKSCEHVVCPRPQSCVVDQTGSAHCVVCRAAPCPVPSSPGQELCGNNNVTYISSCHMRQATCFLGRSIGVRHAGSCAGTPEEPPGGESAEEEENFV

In the case of `C=CCN(CCCCC)C(=O)C(c1cccs1)N(CCOCCO)C(=O)/C=C\C(=O)O` (stereo not given), the composite z-score in test [1] is 0.0427 and 0.42; in test [2], -0.588 and -0.228; in [3], 0.658 and 0.6; in test [5], -1.6 and -0.98; in test [6], -0.918 and -0.491; in test [7] it was -1.05 and -0.766. Further, the composite z-score in [8] is -0.411 and -0.744; in [9], -1.04 and -1.54; in test [10], -1.79 and -0.36; in test [11], -1.74 and -0.0507; in test [13] it was -0.828 and -1.56; in test [14], -1.04 and -0.776. Further, the composite z-score in [15] was -0.408 and 0.326; in test [16] it was -0.135 and -0.199; in [17] it was -0.223 and -0.283; in test [18], -0.308 and 0.0644; in test [19], -0.922 and -0.405; in test [20], -0.676 and 1.14. Moreover, the z-score in test [4] is -0.841 (inactive) and -1.36 (inactive); in [12], -0.572 and 0.96.

`CCOC(=O)[C@@H]1CC2O[C@]23C[C@@H]1C(=O)N1CCC[C@@H]1[C@H]3O[Si](C)(C)C(C)(C)C` (stereo not given in full): the composite z-score in [1] was -0.494 and -0.107; in test [2] it was -0.557 and -0.234; in test [3] it was -0.645 and -0.63; in test [5], -0.438 and 0.433; in test [6], -0.755 and 0.491; in test [7], -0.133 and -0.303. The composite z-score in [8] is -0.937 and 0.184; in test [9] it was 0.389 and 0.364; in test [10], 0.456 and 0.999; in [11], -1.22 and -0.182; in test [13], -0.125 and 0.446; in test [14], -0.46 and -0.641. Also, the composite z-score in test [15] is -0.748 and -0.252; in test [16], -0.251 and -0.124; in test [17], -0.299 and -0.197; in test [18] it was -0.321 and -0.134; in [19], -0.826 and -0.136; in test [20], 0.102 and -0.667. The z-score in [4] was 0.559 (inactive) and 0.577 (inactive); in [12] it was -0.417 and -0.4.

Take `O=C1C[C@]2(c3ccc([N+](=O)[O-])cc3)C(=O)N(Cc3ccccc3)c3cc(CO)ccc3[C@H]2N1C1CCCCC1`: the composite z-score in test [1] was -0.179 and 0.678; in test [2], -0.153 and 1.26; in test [3], -0.0948 and 0.78; in [5] it was -0.225 and 0.994; in [6], 1.11 and -0.148; in test [7], 0.079 and 0.291. Moreover, the composite z-score was 0.413 and -0.017 in [8]; -0.0921 and 0.434 in test [9]; 0.4 and 0.359 in test [10]; 0.986 and 0.622 in [11]; -1.1 and 0.586 in [13]; -0.135 and 1.19 in test [14]. Also, the composite z-score in [15] is -0.195 and 0.163; in [16], -0.0546 and -0.0556; in [17], 0.0611 and 0.393; in [18], -0.262 and 0.344; in test [19], 0.395 and -0.136; in test [20] it was 0.0277 and -0.0515. For the same molecule, the z-score is 0.0261 (inactive) and -0.478 (inactive) in [4]; -0.107 and -2.97 in test [12].

As to `C=C[C@@H](C)[C@H](O)c1ccc(O)c2ccccc12`, the composite z-score in test [1] is 1.09 and 0.905; in test [2] it was -0.493 and -0.379; in test [3], -0.289 and 0.255; in test [5], -0.309 and -0.862; in test [6] it was -0.347 and -0.958; in [7], 0.617 and -0.987. For the same molecule, the composite z-score in [8] was 0.294 and -0.579; in test [9], 0.481 and -0.33; in test [10], 1.53 and 1.13; in [11] it was -0.54 and -1.74; in test [13], 0.265 and -0.863; in test [14], -1.27 and -1.29. For the same molecule, the composite z-score was -1.21 and -1.19 in test [15]; -0.224 and -0.283 in [16]; -0.0035 and -0.0709 in test [17]; -0.157 and -0.299 in [18]; -0.444 and -0.659 in [19]; -0.286 and -0.508 in [20]. Further, the z-score in test [4] was 0.126 (inactive) and 0.292 (inactive); in [12], -0.857 and -0.0113.

For the molecule `C=CC[C@@H](O)c1ccc(O)c(F)c1`, the composite z-score in test [1] was 0.358 and 0.514; in test [2], -0.388 and -0.293; in test [3], 0.92 and 0.751; in [5] it was -1.38 and -0.756; in test [6], -1.43 and -0.85; in test [7] it was -1.81 and -1.65. Besides, the composite z-score is -2.63 and -1.02 in [8]; -1.95 and -0.898 in test [9]; -2.07 and -0.334 in test [10]; -0.612 and -0.685 in [11]; -2.46 and -1.47 in [13]; -0.75 and -1.41 in [14]. Also, the composite z-score in test [15] was 0.0576 and -0.0804; in test [16], -0.0399 and -0.278; in test [17], -0.332 and -0.124; in test [18] it was -0.116 and -0.62; in test [19], -0.635 and -0.47; in test [20] it was -1.9 and -2.33. The z-score in test [4] was -0.55 (inactive) and -1.23 (inactive); in test [12], -0.947 and 0.848.
